# High-throughput results as filed in PubChem BioAssay.
# DT40 TDP1 no CPT: qHTS for Inhibitors of human tyrosyl-DNA phosphodiesterase 1 (TDP1): qHTS in cells in absence of CPT | DT40 Tdp1-/- hTDP1 cells, no CPT, ATP luminescence, 48 h | Potency, µM (series often up to 46.2 µM), for the others: at the highest dose activity change, negative = growth inhibition, most hits filed as inhibitors | 15% of 420,000 active; further: potency means the concentration at half of the fitted maximal effect; nearly all actives have a fitted effect of over 55% in size
#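 A cellular qHTS used chicken DT40 cells lacking endogenous Tdp1 but carrying stably transfected human TDP1. Compounds were applied without camptothecin, and cell growth kinetics were judged by ATP-dependent luminescence after ≥48 hr.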
# TDP1 cell CPT: growth inhibition of DT40 Tdp1-/-;hTDP1 cells with camptothecin (screen for TDP1 inhibitors); chicken DT40 Tdp1-/-;hTDP1 cells + 20 nM CPT, ATP luminescence, 48 h; Potency, µM (titrated, usually from 46.2 µM), without a hit: at the highest dose activity change, negative = growth inhibition, hits mostly inhibitors; 12% of 420,000 active; AID 686979; further: potency means the concentration at half of the fitted maximal effect; nearly all actives have a fitted effect of over 55% in size
#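 Chicken DT40 Tdp1-/- cells complemented with human TDP1, 400 cells/well, exposed to compounds plus 20 nM camptothecin for at least 48 h at 37 C; viability read as ATP content by CellTiter-Glo luminescence.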
# IL1B secr inh: inhibitors of inflammasome signaling (IL-1 beta secretion). AID 743279. 4.7% of 360,000 active. THP-1 LPS/ATP IL-1B secretion, AlphaLISA, 16 h; active compounds read low. activity change, % at 57.5 µM; in the data active means activity change below about -50%; inconclusive means mostly about -30% to -49%
#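 Secreted IL-1B measured by AlphaLISA bead assay after 16 h compound exposure of THP-1 cells; compounds (final up to 57.5 uM) added 1 h before LPS (250 ng/mL) and ATP (1.25 mM) stimulation; lower signal means less secretion.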
# HT1080NT lethal: kills 2HG-producing HT-1080-NT fibrosarcoma cells; HT-1080-NT fibrosarcoma viability, CellTiter-Glo ATP luminescence, 48 h; Potency, µM (doses to about 46.1 µM), without a hit: top-dose activity, negative = less viability, usual class: cytotoxic; 1.6% of 360,000 active; AID 686970;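 further: NT is the 2HG producing partner of a matched IDH1 knockdown line; potency means the concentration at half of the fitted maximal effect; 0% = DMSO-treated cells and -100% = media-only wells without cells; nearly all actives have a fitted effect of over 55% in size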
#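 HT-1080-NT; 750 cells/well; 5% FBS RPMI; 48 h compound, 37 degrees C; CellTiter-Glo luminescence; curve fitting and curve-class assignment.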
# HT1080 IDH1KD tx: HT-1080 IDH1 knockdown cell toxicity (counter line). HT-1080 IDH1 knockdown viability, ATP luminescence, 48 h. Potency, µM (highest dose often 46.1 µM), for the others: at the highest dose activity, negative = toxicity, actives largely listed as cytotoxic. 2% of 360,000 active. AID 686971;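 further: potency means the concentration at half of the fitted maximal effect; 0% = DMSO wells and -100% = cell-free medium wells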
#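 IDH1KD HT-1080 cells, 750/well, RPMI + 5% FBS; compound pinned after 2 h settling; 48 h, 37 °C; CellTiter-Glo luminescence; % activity normalised to DMSO and no-cell wells; curves fitted, classed by r2 and efficacy.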
# * = called active by the depositor; u = inconclusive; x = no result given; [ ] = dose if it differs, or a comment. The list is not random: actives were taken first. Their share in the collection is about 19%. Unless noted, the call rests on the fitted dose curve; in most records, active means well fitted curve in the direction sought with a large enough effect; inconclusive means small, poorly fitted or top-dose-only effect, or another doubt; inactive means no such curve, though single readings can be large; an effect the other way counts as inactive or inconclusive. Unless noted, on the % scale 0 is the no-effect control and ±100 the full control effect.
SMILES,DT40 TDP1 no CPT,TDP1 cell CPT,IL1B secr inh,HT1080NT lethal,HT1080 IDH1KD tx
CCOC(=O)C1(CCc2ccccc2)CCN(C(=O)c2occc2C)CC1,14.6µM*,u,-11.6,6.0%,2.5%
Cc1cccc(Cc2ccc(Cl)nn2)c1,9.8%,0.3%,-8.6,-2.1%,13.1%
CCCCn1nc2cc(C(=O)NCc3ccccc3OC)ccc2c1OCC,-13.0%,-23.4%,12.9,9.5%,10.6%
Cc1cc(C)n(CCc2nc3c4ccccc4nc(N4CCN(c5ccccc5F)CC4)n3n2)n1,-18.4%,-5.2%,x,x,x
COc1ccc(S(=O)(=O)N2CCCOC2CNC(=O)C(=O)NCCc2ccco2)cc1C (configuration not stated),7.31µM*,5.8µM*,50.6,16.4µM*,18.4µM*
CCC(=O)OC1=CN(Cc2ccccc2)S(=O)(=O)c2ccccc21,4.1%,7.6%,x,x,x
COc1cccc([C@@H]2CC=C(C(=O)O)[C@H](c3ccc(Br)cc3)N2S(=O)(=O)c2ccc(C)cc2)c1,-7.5%,-0.2%,34.7,4.7%,6.5%
O=C(C[n+]1ccccc1)N/N=C/c1ccc(C(=O)O)cc1,23.8%,5.4%,-4.9,0.2%,-1.6%
O=C(NCC1CCCO1)C1CCN(C2CCN(C(=O)Cc3ccsc3)CC2)CC1 (configuration not stated),-16.5%,15.7%,-8.3,-2.1%,3.3%
CC(C)(C)C(=O)N1CCN(C(c2ccccc2)c2ccccc2)CC1,18.4µM*,u,-14.8,15.4%,12.3%
CCc1noc(C)c1C(=O)N1CCOc2ccc(CN3CCN(c4ccccn4)CC3)cc2C1,-2.9%,8.1%[9.04 µM],x,x,x
O=C(Cc1ccc(Cl)cc1)Nc1cccnc1Cl,-3.9%,5.7%,-27.5,8.9%,13.5%
O=C(Nc1ccc(-c2csc(Nc3cccc(C(F)(F)F)c3)n2)cc1)c1cc([N+](=O)[O-])cc(C(F)(F)F)c1,16.4µM*,14.6µM*,10.4,4.7%,-0.6%
CCOC(=O)C1(Cc2ccccc2)CCN(Cc2cccn2-c2nccs2)CC1,u,u,u,-15.6%,-25.8%
Cc1ccc(C(=O)Nc2ccccc2N2CCN(C(=O)C(C)C)CC2)cc1C,13µM*,u,-22.3,-22.0%,-23.4%
CC1CCN(c2ccc(/C=C(\C#N)c3nn(-c4ccccc4)c(N)c3C#N)cc2[N+](=O)[O-])CC1,8.2µM*,18.4µM*,0.0,u,u
S=c1[nH]nc(-c2cccc3ccccc23)n1-c1cccnc1,-11.0%,12.1%,24.3,4.5%,15.7%
CC(=NNC(=S)N1CCCCC1)c1cccc(C)n1,0.0184µM*,0.0092µM*,0.0,-22.1%,u
COc1cc(-c2cnc3c(NC=O)cc(-c4ccccc4)cn23)cc(OC)c1OC,0.0461µM*,0.0092µM*,138.8,u,u
O=C1c2ccccc2C(=Nc2ccccc2)C1c1cccc(Br)c1 (configuration not stated),u,10.3µM*,54.4,-3.3%[9.24 µM],-18.5%
CCc1c(-c2ccccc2)nc2ccccc2c1C(=O)NC(C)c1ccccc1 (configuration not stated),23.1µM*,u,x,x,x
COc1ccccc1CNS(=O)(=O)c1cc(-c2cc(C)no2)ccc1C(C)C,u,u,-19.8,-25.4%,-25.3%
CCCCn1cnc2cc(NCc3cccc(OC)c3O)ccc21,-4.6%,3.3%,u,7.8%,-0.6%
CCCCNC(=O)CSc1nc2ccccc2c(=O)n1CC1COc2ccccc2O1 (configuration not stated),-22.6%,-26.7%,-6.6,1.0%,-7.6%
Cc1cccc2sc(NNC(=O)c3ccc(S(=O)(=O)N4CCc5ccccc5C4)cc3)nc12,2.31µM*,2.59µM*,125.2,u,16.4µM*
SMILES,DT40 TDP1 no CPT,TDP1 cell CPT,IL1B secr inh,HT1080NT lethal,HT1080 IDH1KD tx
COc1cccc(C(=O)N/N=C/C(Br)=C/c2ccccc2)c1,2.91µM*,1.84µM*,-74.6*,u,11.6µM*
CCOc1cc(NC(=O)c2cccs2)c(OCC)cc1NC(=O)CCC(=O)NCCN1CCOCC1,-25.5%,5.8%,-20.1,-0.9%,1.6%
O=C(Nc1cccc(S(=O)(=O)N2CCOCC2)c1)c1cn(-c2ccccc2)nc1-c1ccccc1,23.1µM*,u,-18.6,1.7%,8.3%
COc1ccc(OC)c(C(C(=O)NC2CCCCC2)N(C(=O)c2ccccn2)c2cccnc2)c1 (configuration not stated),-17.9%,1.7%,-7.0,-21.5%,-0.3%
Cn1c2c(c(=O)n(C)c1=O)C(c1ccc(Cl)cc1)C(C#N)=C(N)O2 (configuration not stated),-4.3%,1.1%,5.8,4.6%,-6.2%
COc1cccc2sc3ccc(C#Cc4ccc(N)cc4)cc3c(=O)c12,u,16.4µM*,-24.9,-15.1%,-15.2%
O=C(Nc1ccc(F)cc1)c1cccc(N2C(=O)C3C4CCC(C4)C3C2=O)c1 (configuration not stated),23.1µM*,u,0.0,3.4%,-0.9%
Cc1ccc(S(=O)(=O)N2CCOCC2)cc1NC(=O)Cn1nnc(-c2ccccc2)n1,-23.0%,-18.8%,9.9,-1.6%,-2.4%
Cc1cc(C)nc(N2CCN(c3ncnc4c3cnn4Cc3ccc(Cl)cc3Cl)CC2)n1,3.66µM*,u,3.1,0.5%,0.8%
CCN(C(=O)CSc1nnc(-c2ccc(Cl)cc2)o1)c1ccccc1,20.6µM*,u,x,x,x
NC(=S)n1[nH]c(-c2ccc([N+](=O)[O-])cc2)c(N=Nc2ccccc2[N+](=O)[O-])c1=O,u,u,3.9,-1.0%,-1.2%
COC(=O)COC(=O)CC(CC(N)=O)c1ccccc1 (configuration not stated),10.9%,-2.8%,55.3,8.9%,2.7%
CCC(C)n1c(-c2cccs2)nc2nc3ccccc3nc21 (configuration not stated),11.6µM*,18.4µM*,17.5,-2.4%,-1.8%
CCN(CC)C(=O)CSc1ncnc2c1cnn2Cc1ccccc1,11.6µM*,-28.1%,-2.7,2.9%,8.7%
Cc1cc(C(=O)Nc2cccc(S(=O)(=O)N3CCOCC3)c2)c2ccccc2n1,23.1µM*,u,22.9,-3.4%,0.0%
CCCCCCCCCCCCCCCCOCC(CO)OC(C)=O (configuration not stated),6.3%[4.12 µM],8.7%[4.12 µM],x,x,x
COCCn1c(C)cc(O)c(C(c2ccc(OC)cc2)N2CCCCC2)c1=O (configuration not stated),-5.9%,-4.4%,x,x,x
OCC1(Cc2ccccc2)CCCN(Cc2cnn(-c3ccccc3)c2)C1 (configuration not stated),u,u,u,-13.2%,-20.1%
COc1ccc(-c2nc(-c3ccccn3)ncc2S(C)(=O)=O)cc1,-1.3%,4.9%,-12.7,23.0%,22.3%
Cn1cc(CNCCN2CCCCC2=O)c(-c2cccc(Cl)c2)n1,-8.6%,-2.3%,-4.7,7.9%,8.0%
CSC1=C(C#N)C(c2ccccc2Cl)C2=C(N1)c1ccccc1C2=O (configuration not stated),18.4µM*,23.1µM*,-97.9*,-1.5%,7.0%
